A selection: hits, their analogues and other compounds. The true share with any hit is near 5.7%.
PI5P4K alpha inh = blocks human PI5P4K alpha kinase activity; P48426; PI5P4Kalpha enzyme, ADP-Glo luminescence, 60 min; hits give low values; max response, %; actives 1.2% (n = 330,000); AID 652105; active means max response of -50% or lower; inconclusive means between -30% and -50%; inactive means -30% or higher; further: value at the top dose of about 77 µM
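qHTS, 1536-well: enzyme/substrate mix, compound by pin tool, 5 microM ATP final; RT 60 min; ADP-Glo reagents 1 (45 min) then 2 (30 min); luminescence.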
L3MBTL1 block = L3MBTL1 (human) inhibition; Q9Y468; AlphaScreen L3MBTL1–H3K9me1 peptide binding; Potency, µM (highest dose often 57.1 µM), hits mostly inhibitors; actives 0.66% (n = 230,000); AID 485360; further: nearly all actives have a fitted effect of over 60% in size
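AlphaScreen proximity signal between nickel-chelate acceptor and streptavidin donor beads (final 10 ug/mL) reports binding of 50 nM L3MBTL1 to 75 nM biotin-H3 K9me1 peptide; complex incubated with compounds 30 min at room temperature; cefsulodin titration as control.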
JMJD2A Tudor inh = inhibitors of human JMJD2A Tudor domain. actives 4.4% (n = 390,000). Potency, µM (titrated, usually from 114 µM), most hits filed as inhibitors. AlphaScreen JMJD2A-Tudor / H3K4me3 peptide binding. O75164; further: nearly all actives have a fitted effect of over 50% in size
KDM4E inh = JMJD2E (human) inhibition. actives 1.6% (n = 230,000). JMJD2E catalytic domain, FDH-coupled NADH fluorescence (FDH is formaldehyde dehydrogenase). Potency, µM (titrated, usually from 57.1 µM), usual class: inhibitors. B2RXH2. AID 2147; active means well fitted inhibition curve with a large enough effect, not every such curve was filed as active; inconclusive means small, poorly fitted or top-dose-only effect, or another doubt; inactive means no such curve, though single readings can be large or run the other way; further: nearly all actives have a fitted effect of over 50% in size
Target sequence (B2RXH2 1-337 limits assumed): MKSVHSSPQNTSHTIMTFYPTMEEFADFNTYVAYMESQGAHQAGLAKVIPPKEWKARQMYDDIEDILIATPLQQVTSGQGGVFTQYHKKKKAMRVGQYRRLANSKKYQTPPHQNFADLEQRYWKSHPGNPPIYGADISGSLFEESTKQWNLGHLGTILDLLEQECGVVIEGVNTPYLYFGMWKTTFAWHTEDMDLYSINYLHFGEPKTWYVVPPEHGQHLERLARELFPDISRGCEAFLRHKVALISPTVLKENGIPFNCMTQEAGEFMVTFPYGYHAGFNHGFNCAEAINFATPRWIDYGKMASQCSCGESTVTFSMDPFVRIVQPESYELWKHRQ
BAZ2B block = blocks human BAZ2B. actives 4.4% (n = 360,000). Q9UIF8. Potency, µM (titrated, usually from 114 µM), most hits filed as inhibitors. AlphaScreen BAZ2B-H3K14Ac peptide displacement. AID 504333; further: nearly all actives have a fitted effect of over 60% in size
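Inhibition is scored as reduced AlphaScreen emission. The BAZ2B/b-H3(5-23)K14Ac complex (50 nM each) in PBS pH 7.4, 0.01% Tween-20 meets compound (up to 110 uM) for 30 min at RT before bead addition.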
HP1b binding inh = inhibitors of HP1-beta chromodomain binding to methylated histone tails; P83916; AlphaScreen HP1-beta / biotin-H3K9me3 peptide binding; Potency, µM (series often up to 114 µM), usual class: inhibitors; actives 0.56% (n = 390,000); AID 540317; further: nearly all actives have a fitted effect of over 70% in size
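HP1-beta protein (50 nM final) preincubated 30 min at room temperature with biotinylated H3(1-18)K9me3 peptide (50 nM) in PBS pH 7.4, 0.01% Tween-20, then compound added for 30 min. AlphaScreen streptavidin donor/nickel chelate acceptor beads (10 ug/mL final), 30 min dark, luminescence read.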
Hits are given with their value; 0 = inactive; ? = inconclusive; - = not tested or not shown. Unless noted, the call rests on the fitted dose curve; in most records, active means well fitted inhibition curve with a large enough effect; inconclusive means small, poorly fitted or top-dose-only effect; inactive means no such curve, though single readings can be large or run the other way.

SMILES	PI5P4K alpha inh	L3MBTL1 block	JMJD2A Tudor inh	KDM4E inh	BAZ2B block	HP1b binding inh
Clc1nssc1=Nc1nncs1	-55	0	22µM	-	50µM	?
O=C(Cn1c(=O)ccc2cc(S(=O)(=O)N3CCCC3)ccc21)NCc1ccc(F)cc1	-	-	0	-	0	0
COc1cc(/C=C2/SC(=S)N(CC3CCCO3)C2=O)ccc1O (stereo unspecified)	0	0	?	0	45µM	45µM
C=CCn1c(-c2ccccn2)n[nH]c1=S	0	-	-	-	-	-
C[n+]1cnc(-c2ccccc2)cc1-c1ccccc1	0	0	22µM	?	0	?
O=C1CC(=O)NC(SCC(=O)Nc2ccccc2[N+](=O)[O-])=N1	?	-	35µM	-	40µM	?
NC(=O)NC(=O)CC1S/C(=N/N=C2\CSC(=O)N2)NC1=O (stereo unspecified)	0	?	8.91µM	0	3.16µM	0
COc1ccc(N2CCN(C(CNC(=O)C(=O)NCCCn3ccnc3)c3cccnc3)CC2)cc1 (stereo unspecified)	0	-	44.7µM	0	-	0
Cc1c(NC(=O)c2ccc(Br)o2)cccc1-c1nc2ccccc2o1	-	-	0	-	0	0
O=C(O)c1ccc(-n2cccc2/C=C2/SC(=O)N(CC(=O)N3CCCC3)C2=O)cc1	-59	-	10µM	-	8.9µM	14µM
